# From PubChem BioAssay
# Only some compounds are listed: those with a hit (about 2.4% of all), similar ones and a draw of the others.
# POLK inh = inhibitors of human DNA polymerase kappa | 0.53% of 400,000 active | AID 588579 | Potency, µM (series often up to 107 µM), inactives show at the highest dose activity, negative = inhibition, hits mostly inhibitors | purified Pol kappa, fluorescent DNA synthesis assay, 10 min; note: % is set by controls: 0 for no effect and ±100 for the full control effect
#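 First, compounds were pin-transferred onto 10 nM Pol kappa. After 15 min at room temperature, substrate was added to 50 nM final. Fluorescence was then measured kinetically at 0 and 10 min.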
# L3MBTL1 inh = L3MBTL1 (human) inhibition; Q9Y468; AlphaScreen L3MBTL1–H3K9me1 peptide binding; Potency, µM (doses to about 57.1 µM), for the others: at the highest dose activity, negative = inhibition, most hits filed as inhibitors; 0.66% of 230,000 active; AID 485360; note: % is set by controls: 0 for no effect and ±100 for the full control effect; nearly all actives have a fitted effect of over 60% in size
# Target sequence (Q9Y468 whole entry, looked up): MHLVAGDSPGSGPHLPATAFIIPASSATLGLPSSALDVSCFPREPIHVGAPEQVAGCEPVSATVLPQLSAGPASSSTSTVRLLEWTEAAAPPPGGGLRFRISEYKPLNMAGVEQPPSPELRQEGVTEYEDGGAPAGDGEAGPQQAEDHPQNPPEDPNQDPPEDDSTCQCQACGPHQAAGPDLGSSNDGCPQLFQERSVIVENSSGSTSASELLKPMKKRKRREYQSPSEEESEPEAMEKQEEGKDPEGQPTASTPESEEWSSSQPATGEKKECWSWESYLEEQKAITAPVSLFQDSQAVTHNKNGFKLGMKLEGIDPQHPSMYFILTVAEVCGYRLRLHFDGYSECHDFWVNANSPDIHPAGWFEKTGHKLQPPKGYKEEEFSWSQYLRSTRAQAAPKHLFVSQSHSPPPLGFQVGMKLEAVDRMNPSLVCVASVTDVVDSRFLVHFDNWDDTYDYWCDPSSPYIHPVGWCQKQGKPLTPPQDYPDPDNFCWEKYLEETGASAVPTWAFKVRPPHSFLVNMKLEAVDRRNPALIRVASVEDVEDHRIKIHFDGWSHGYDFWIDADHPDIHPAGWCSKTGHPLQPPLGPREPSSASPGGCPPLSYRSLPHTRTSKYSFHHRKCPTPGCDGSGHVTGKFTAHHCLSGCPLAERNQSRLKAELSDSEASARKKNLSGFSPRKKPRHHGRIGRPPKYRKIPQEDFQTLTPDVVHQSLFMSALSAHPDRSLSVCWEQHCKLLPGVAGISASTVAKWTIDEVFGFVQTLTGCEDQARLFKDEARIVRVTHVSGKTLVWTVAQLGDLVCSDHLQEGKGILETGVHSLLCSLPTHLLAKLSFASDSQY
#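 AlphaScreen proximity signal between nickel-chelate acceptor and streptavidin donor beads (final 10 ug/mL) reports binding of 50 nM L3MBTL1 to 75 nM biotin-H3 K9me1 peptide; complex incubated with compounds 30 min at room temperature; cefsulodin titration as control.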
# Pol eta inh = DNA polymerase eta (human) inhibition. Q9Y253. recombinant Pol eta, fluorescent DNA replication assay. Potency, µM (top dose mostly 114 µM), inactives show top-dose activity change, negative = inhibition, actives largely listed as inhibitors. 1.2% of 390,000 active; note: % is set by controls: 0 for no effect and ±100 for the full control effect
#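 Fluorescent replication assay: 50 nM final substrate added after a 15 min room-temperature compound preincubation with 10 nM enzyme. Signal taken at 0 min and again at 10 min.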
# Pol iota inh = DNA polymerase iota (human) inhibition | Pol iota fluorescent replication assay, 10 min | Potency, µM (top dose mostly 115 µM), without a hit: at the highest dose activity, negative = inhibition, most hits filed as inhibitors | 1% of 390,000 active | AID 588590
#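 Pol iota at 10 nM preincubated 15 min with compounds at room temperature; reaction started with fluorescent substrate, 50 nM final. Fluorescence read kinetically at 0 and 10 min; buffer-only wells as negative control.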
# Pol beta inh = inhibitors of human DNA polymerase beta; P06746; Pol beta primer extension/strand displacement, fluorescence kinetic; Potency, µM (titrated, usually from 114 µM), without a hit: top-dose activity change, negative = inhibition, hits mostly inhibitors; 1.3% of 340,000 active; note: % is set by controls: 0 for no effect and ±100 for the full control effect
#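 Human Pol beta at 10 nM; strand-displacement substrate 50 nM final. Compound exposure 15 min at room temperature before start, reaction 10 min at room temperature.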
# Starred values were filed as active, the others as inactive; ? = inconclusive; . = not tested or not shown; [ ] = another dose, or the depositor's remark. Calls come from the whole dose curve; as a rule, active = well fitted curve in the direction sought with a large enough effect; inconclusive = small, poorly fitted or top-dose-only effect, or another doubt; inactive = no such curve, though single readings can be large; an effect the other way counts as inactive or inconclusive. Potency is the fitted concentration of half-maximal effect.
SMILES,POLK inh,L3MBTL1 inh,Pol eta inh,Pol iota inh,Pol beta inh
Cc1ccc(S(=O)(=O)Nc2nc3ccccc3nc2Nc2cccc(S(=O)(=O)N3CCCC3)c2)cc1,?,11%,-8%,7.1µM*,11%
Cc1ccc(Cn2c(C(C)Nc3nc(-c4ccc(C)cc4)cs3)nc3cc(Cl)c(Cl)cc32)cc1 (configuration not stated),-13%,-5%,-28%,-15%,32µM*
O=C(CCCn1c(SCC(=O)NC2CCCCC2)nc2ccccc2c1=O)NCC1CCCO1 (configuration not stated),1%,-3%,-16%,-2%,4%
CC(C)(C)c1ccc(C(=O)N/C(=C\c2cccc([N+](=O)[O-])c2)C(=O)Nc2cccc(C(=O)O)c2)cc1,-10%,.,22µM*,62%,?
CC(=O)Nc1cccc(NC(=O)Nc2cccc3ccccc23)c1,-3%,.,8%,?,50µM*
CCOc1ccccc1N1CC(C(=O)N(CC)C2CCS(=O)(=O)C2)CC1=O (configuration not stated),-20%,-19%,50µM*,?,.
N#Cc1c(-c2ccc(F)cc2)cc(-c2ccccc2)nc1SCC(=O)NCC(=O)O,-12%,0%,-20%,?,45µM*
CCc1cc2c(=O)n(Cc3ccco3)c(SCc3c(C)noc3C)nc2s1,-12%,-10%,-19%,14µM*,0%
COc1c2occc2c(OC)c2c(=O)cc(C)oc12,-14%,-17%,-2%,-5%,0%
Cc1ccc(CNC(=O)c2c[nH]n3c(=O)c(Cc4ccc(Cl)cc4)c(C)nc23)cc1,-6%,.,?,-11%,?
c1ccc(-c2cn(C[C@H]3CC[C@H](Cn4cc(-c5ccccn5)nn4)O3)nn2)nc1,4%,0.28µM*,-14%,13%,51%
CCOc1ccc(Nc2cc(C)nc3nc(Cc4ccc(Cl)cc4)nn23)cc1,-29%,.,-20%,79µM*,?
COCCCNC(=O)Cn1nc(N2CCN(c3ccccc3)CC2)ccc1=O,-15%,.,-11%,8%,3%
COc1ccc(NC(=O)CSc2nc3ccccc3n2CC(=O)N2CCCC(C)C2)cc1 (configuration not stated),-3%[60.1 µM],.,1%,-2%,34%
Cc1ccc(S(=O)(=O)N2CCCCC2)cc1NC(=O)CCc1nc2ccccc2c(=O)[nH]1,-8%,-11%,28µM*,?,.
COc1ccc(Cl)cc1NC(=O)C(=O)NCc1ccc(Cl)cc1,9%,.,-12%,22%,17%
Nc1nc(-c2ccccc2)nc2nonc12,.,.,-8%,.,.
COC(F)(F)C(Cl)Cl,0%[19.4 µM],.,.,.,.
Cc1c(Cl)c([N+](=O)[O-])nn1CC(=O)N1CCN(C23CC4CC(CC(C4)C2)C3)CC1,-5%,.,-15%,?,1%
CC1=C(C(=O)Nc2ccccc2)C(CC(C)C)n2nc(SCc3ccccc3C)nc2N1 (configuration not stated),5%,.,-18%,24%,12%
CCc1cc(=O)oc2cc(C)c(CN3CCCC(C)C3)c(O)c12 (configuration not stated),10µM*,11µM*,35µM*,3.5µM*,3.2µM*
Cc1cc(C)c2oc(-c3cccc(NC(=O)c4ccco4)c3)nc2c1,-13%,.,-9%,?,0%
Cc1csc(NC(=O)C2COc3ccccc3O2)n1 (configuration not stated),2%,.,-9%,-1%,1%
C=CCn1c(O)c(CN2CCCCC2)c(C)c(C#N)c1=O,-10%,-21%,-20%,28µM*,10%
COc1ccc2cc3cc(C(=O)NCc4ccco4)oc3nc2c1,?,.,16µM*,?,22µM*
SMILES,POLK inh,L3MBTL1 inh,Pol eta inh,Pol iota inh,Pol beta inh
Cc1c2ccccc2nc2c(F)c(NCCO)c(F)c(F)c12,79µM*,-15%,?,?,?
CCCn1c(SCC(=O)N2c3ccccc3Sc3ccccc32)nc2c1c(=O)n(C)c(=O)n2C,-9%,.,-2%,89µM*,-6%
O=C(CCCCCNC(=O)c1ccccc1)N/N=C/c1ccco1,-14%,-19%,-5%,?,16µM*
CCCCC(=O)OCC(=O)C1(O)Cc2c(O)c3c(c(O)c2C(OC2CC(NC(=O)C(F)(F)F)C(O)C(C)O2)C1)C(=O)c1c(OC)cccc1C3=O (configuration not stated),?,.,-22%,?,.
O=C(Cn1cc(COc2ccccc2C(F)(F)F)nn1)c1ccc(O)cc1,-2%,.,-18%,5µM*,.
CCCN(CCC)CCNC(=O)c1cc2c(-c3ccccc3F)nn(C)c2s1,14%,.,-18%,12%,87%
Cc1ccccc1-n1nc2c(c1NC(=O)c1c(-c3ccccc3Cl)noc1C)CSC2,-15%,-4%,10%,79µM*,25%
O=C(Cc1cccs1)N/N=C/C=C\c1ccco1,?,-21%,50µM*,?,?
O=C(Nc1ncc([N+](=O)[O-])s1)c1ccccc1Br,?,-6%,50µM*,28µM*,?
Cc1ccc2c(Cl)cc(Cl)c(OCC(=O)NCc3ccco3)c2n1,.,.,.,.,13µM*
CC/C=C\C/C=C\C/C=C\CCCCCCCCCCCC(=O)O,-1%[19.4 µM],.,.,.,.
CCOC(=O)c1ccc(NC(=O)c2cc3c([nH]c2=O)CC(c2ccccc2)CC3=O)cc1 (configuration not stated),-3%[60.1 µM],.,-4%,4%,4%
O=[N+]([O-])c1cc(Cl)c(O)c2ncccc12,-17%,.,-12%,124%,-26%
O=C(Nc1ccc2oc(-c3ccc(Br)cc3)nc2c1)c1cc2ccccc2o1,-1%,.,-29%,29%,?
CCc1nnc(N/N=C/c2cc(Br)c(O)cc2O)n1N,1%,-10%,-13%,8.9µM*,0%
Cc1ccc(-n2ccc(=O)c(C(=O)Nc3ccc(S(=O)(=O)Nc4nccs4)cc3)n2)cc1,-10%,.,79µM*,35%,?
Cc1nc2cccnc2n1-c1cccc(C(=O)NCCc2ccc(S(N)(=O)=O)cc2)c1,9%,.,-20%,35%,43%
O=C(COC(=O)/C=C/c1ccc(Br)o1)NC1CCCCC1,79µM*,?,?,22µM*,.
Cc1nnc(NC(=O)Cc2cccs2)s1,?,-8%,?,45µM*,35µM*
CC(C)CCNC(=O)c1c[nH]c2ccc(S(=O)(=O)N3CCC4(CC3)OCCO4)cc2c1=O,-3%,3%,-1%,7%,35µM*
CCOc1cccc(NC(=O)CSc2sc3c(O)cc(=O)[nH]c3c2C#N)c1,4%,.,-3%,1%,-20%
